Shown are actives, neighbours in structure and some others; about 5.7% of the full set was active somewhere.
DAX1 inh-1 = DAX1 (NR0B1) inhibitors on StAR promoter, primary screen, cell-based, luminescence, SF-1 (NR5A1), full-length DAX-1; HEK293T StAR-luciferase reporter, SF-1/DAX-1 repression relief; inhibition, % at 6.8 µM; 370,000 compounds, 1.1% hits;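 active = inhibition above the mean over all tested compounds plus 3 SD, cut at about 3.6% in these data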;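 also: 0% = DAX-1 cells with DMSO and 100% = cells lacking DAX-1 with DMSO; higher inhibition means more luminescence from relief of DAX-1 repression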
DAX1 inh-2 = DAX1 (NR0B1) inhibitors, primary screen, cell-based, HEK293, Gal4-DAX1, luciferase luminescence. 340,000 compounds, 0.99% hits. Nuclear receptor subfamily 0 group B member 1 (Homo sapiens), P51843. AID 504766, 2011. inhibition, % at 6.75 µM. HEK293 Gal4-DAX1 luciferase reporter;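 active = inhibition above the mean over all tested compounds plus 3 SD, cut at about 4.2% in these data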;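 also: 0% = DAX1-transfected cells with DMSO and 100% = empty-vector control cells with DMSO; inhibition shows as a rise in luminescence from relieved DAX1 repression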
Target sequence (P51843 207-470 limits assumed): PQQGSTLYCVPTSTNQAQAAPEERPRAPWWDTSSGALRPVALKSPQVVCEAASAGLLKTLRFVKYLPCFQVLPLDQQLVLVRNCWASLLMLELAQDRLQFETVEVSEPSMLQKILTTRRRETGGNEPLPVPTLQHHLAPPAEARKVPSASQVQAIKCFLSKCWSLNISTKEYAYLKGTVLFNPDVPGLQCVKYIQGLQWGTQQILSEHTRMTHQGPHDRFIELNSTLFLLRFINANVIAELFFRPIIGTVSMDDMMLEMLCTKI
AHR act = AHR activators, primary screen, cell-based, luminescence, luciferase reporter, human; Aryl hydrocarbon receptor (Homo sapiens), P35869; AHR-responsive luciferase reporter cells; activation, % at 5 µM; 320,000 compounds, 2.5% hits; in the data active = activation above about 47%;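 also: 0% = vehicle wells and 100% = reference agonist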
ssDAF12 agonist = S. stercoralis DAF-12 nuclear receptor activators, primary screen, cell-based, luminescence, HEK293, GRIP1 co-expression, lit1-tk-luc | AID 652126, 2013 | 370,000 compounds, 1% hits | HEK293 ssDAF-12/GRIP1 lit1-tk-luc reporter; % of 3 µM dafachronic acid response | activation, % at 6.8 µM;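 active = activation above the mean over all tested compounds plus 3 SD, cut at about 0.9% in these data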;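 also: 0% = DMSO-only wells and 100% = 3 µM delta7-dafachronic acid wells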
hcDAF12 agonist = H. contortus DAF-12 nuclear receptor activators, primary screen, cell-based, luminescence, HEK293, lit1-tk-luc reporter; HEK293 hcDAF-12 lit1-tk-luc reporter; 0% DMSO, 100% Δ7-dafachronic acid; activation, % at 6.8 µM; 370,000 compounds, 1.4% hits; AID 652067, 2013;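 active = activation above the mean of all tested compounds plus 3 SD, cut at about 5.5% in these data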;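 also: 100% = response to 3 µM Δ7-dafachronic acid high control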
hgDAF-12 ag = H. glycines DAF-12 receptor agonists, primary screen, cell-based, luminescence, HEK293, GAL4 fusion, UAS-luciferase. Nuclear hormone receptor DAF-12 (Heterodera glycines), GAL4 fusion. activation, % at 6.8 µM. HEK293 GAL4-hgDAF12 UAS-luciferase reporter, agonist luminescence; normalized to butyrate control. 370,000 compounds, 1.8% hits;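 active = activation above a cutoff set at the mean of all screened compounds plus 3 SD, cut at about 10% in these data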;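 also: 0% = DMSO wells and 100% = sodium butyrate wells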
The depositor's hits bear a star.

What do the screens show for `O=c1c(Cl)c(Nc2cccc(Cl)c2)cnn1-c1nc2ccccc2s1`?
DAX1 inh-1: 3.3; DAX1 inh-2: 2.6; AHR act: 35.8; ssDAF12 agonist: -0.3; hcDAF12 agonist: 5.9*; hgDAF-12 ag: 4.4

Results for Cc1ccc2[nH]c3c(NCc4ccco4)ncnc3c2c1 ?
DAX1 inh-1: -2.6; DAX1 inh-2: -3.1; AHR act: 56.7*; ssDAF12 agonist: -2.7; hcDAF12 agonist: -2.0; hgDAF-12 ag: -1.8

What do the screens show for `Cc1ccc(NC(=O)CSc2ncccn2)cc1F`?
DAX1 inh-1: -1.4; DAX1 inh-2: 5.7*; AHR act: 1.7; ssDAF12 agonist: -1.6; hcDAF12 agonist: -0.6; hgDAF-12 ag: 1.6

What do the screens show for `CCc1ccc(C(=O)NC(=S)Nc2ccc3c(c2)OCCO3)cc1`?
DAX1 inh-1: 3.0; DAX1 inh-2: 3.2; AHR act: 1.7; ssDAF12 agonist: 0.5; hcDAF12 agonist: 3.2; hgDAF-12 ag: 12.1*

Results for Fc1ccc(CSc2ncnc3c2ncn3C2CCCCO2)cc1 (configuration not stated) ?
DAX1 inh-1: 0.8; DAX1 inh-2: 3.9; ssDAF12 agonist: -1.0; hcDAF12 agonist: 0.1; hgDAF-12 ag: 3.1

How did CN(C)c1ccc(C(=O)Nc2cccc(S(=O)(=O)NC3=NCCCCC3)c2)cc1 do in these assays?
DAX1 inh-1: -1.3; DAX1 inh-2: 0.0; AHR act: 7.6; ssDAF12 agonist: -0.5; hcDAF12 agonist: 1.1; hgDAF-12 ag: -0.2

What do the screens show for `COc1ccc(/C=C2\CCCC3C2=NN(C(=O)CSc2ncn[nH]2)C3c2ccc(OC)cc2)cc1` (configuration not stated)?
DAX1 inh-1: 0.1; DAX1 inh-2: -1.5; AHR act: 1.1; ssDAF12 agonist: -2.0; hcDAF12 agonist: 0.1; hgDAF-12 ag: 1.9

Results for O=C(CNC(=O)c1ccco1)Nc1ccc(F)c(Cl)c1 ?
DAX1 inh-1: 0.2; DAX1 inh-2: -0.6; ssDAF12 agonist: -1.0; hcDAF12 agonist: -2.1; hgDAF-12 ag: -2.1

What do the screens show for `COc1ccccc1/C=C1\SC(=S)N(CCC(=O)NNC(=O)c2ccccc2O)C1=O`?
DAX1 inh-2: -0.6; AHR act: 56.4*

What do the screens show for `Nc1c2c(nc3ccc(Br)cc13)N(C1CCCCC1)CC2`?
AHR act: 52.2*

What do the screens show for `O=C(C[C@H]1CC[C@H](NC(=O)C2CCOCC2)[C@@H](CO)O1)NCc1ccncc1`?
DAX1 inh-1: -0.6; ssDAF12 agonist: -0.2; hcDAF12 agonist: -2.8; hgDAF-12 ag: 0.4

How did COc1ccc(NC(=O)c2ccccc2C)cc1 do in these assays?
DAX1 inh-1: 1.6; DAX1 inh-2: 6.3*; AHR act: -0.1; ssDAF12 agonist: -0.3; hcDAF12 agonist: 2.1; hgDAF-12 ag: 6.1

What do the screens show for `CCn1c(C)c(C)c2cc(C(=O)NCCCN3CCCCC3C)ccc21` (configuration not stated)?
DAX1 inh-1: -1.1; DAX1 inh-2: 0.0; AHR act: 3.8; ssDAF12 agonist: -1.1; hcDAF12 agonist: -1.6; hgDAF-12 ag: 0.7

Results for COc1ccccc1N(CC(O)CN1C(C)CCCC1C)S(=O)(=O)c1ccccc1 (configuration not stated) ?
DAX1 inh-1: 0.3; DAX1 inh-2: 0.5; AHR act: -3.0; ssDAF12 agonist: -1.3; hcDAF12 agonist: -1.3; hgDAF-12 ag: 2.0

Results for Nc1nccnc1C(=O)N/N=C/c1ccco1 ?
DAX1 inh-1: 0.6; DAX1 inh-2: 6.9*; AHR act: 2.9; ssDAF12 agonist: -0.7; hcDAF12 agonist: 1.4; hgDAF-12 ag: 5.9
